Data on 40 compounds can be found in ChEMBL document CHEMBL1157539, “Thousands of chemical starting points for antimalarial lead identification” (Nature, 2010).

The first test has as its system Plasmodium falciparum. The test is described as follows: GSK_TCMDC: Inhibition of Plasmodium falciparum Dd2 in whole red blood cells, using parasite LDH activity as an index of growth. Test compounds present at 2uM. It is filed as functional.
In the case of `CCOC(=O)NC1=NC(C)(C)N(OCc2ccc(Cl)c(Cl)c2)C(NC(=O)OCC)=N1`, the Inhibition worked out at 4%.

As for `c1ccc2[nH]c(CN(Cc3nc4ccccc4[nH]3)Cc3nc4ccccc4[nH]3)nc2c1`, the Inhibition is 86%.

Compound `COc1ccc(CNC2CCN(C)CC2)cc1-c1ccc(S(=O)(=O)NCc2ccccc2)cc1.O=C(O)C(F)(F)F` had an Inhibition of 99%.

Compound `FC(F)(F)c1ccc(NC(=S)N2CCC(CCN3CCC(c4c[nH]c5ccccc45)CC3)CC2)cc1` yielded an Inhibition of 37%.

`Br.CC1(C)NC(N)=NC(=N)N1OCCCc1cccc(C(F)(F)F)c1` gave an Inhibition of 95%.

On to `Nc1nccc2ccc(OC3CCCCC3)cc12.O=CO`, for which the Inhibition was 41%.

In turn, `Cc1cc(NCC(C)C)c2[nH]nc(-c3ccccc3)c2n1` came in with an Inhibition of 30%.

In turn, `CC1CCc2c(C(=O)Nc3c(F)cc(F)cc3Br)csc2C1` (stereo not given) gave an Inhibition of 59%.

As to `Cc1c(-c2cccc(Br)c2)[nH]c2nc(N)nc(N)c12`, the Inhibition is given as 61%.

As to `Cc1cc(C(=O)CN2C(=O)NC3(CCCc4ccccc43)C2=O)c(C)n1Cc1ccco1` (stereo not given), the Inhibition was 0%.

Consider `O=C(O)c1cc(C(F)(F)F)co1`, for which the Inhibition is 19%.

For the compound `CN1CCN(CC(O)CNC(=O)Nc2ccc(Br)cc2)CC1.O=C(O)C(F)(F)F` (stereo not given), the Inhibition is 100%.

For the compound `O=C(Nc1cccc(C(F)(F)F)c1)c1cc([N+](=O)[O-])cc2cn[nH]c12`, the Inhibition turned out to be 69%.

Take `COc1ccc(-c2ccc(CNC3Cc4ccccc4C3)cc2)cc1S(=O)(=O)NCCN1CCCC1.O=C(O)C(F)(F)F`: the Inhibition is given as 99%.

`COc1cc(Cc2c(C)nc3nc(N)nc(N)c3c2C)c(Br)c(OC)c1OC.Cl`: the Inhibition was found to be 0%.

The test system of a further test is HepG2. Description: GSK_TCMDC: Percent inhibition of human HepG2 cell line. Test compounds present at 10uM. It is filed as functional.
`Cc1cc(=O)c(-c2ccc(Oc3cccc(Cl)c3)cc2)c(C)[nH]1` registered an Inhibition of 23%.

`CN(C)CCN(C)Cc1ccc(-c2cccc(NC(=O)c3ccc(Cl)cc3)c2)cc1.O=C(O)C(F)(F)F`: the Inhibition came to 69%.

`CCCCN(CCCC)Cc1cc2ccccc2cc1O.Cl` registered an Inhibition of 9%.

Regarding `Cl.N#Cc1ccc2c(c1)CCN(CCC1CCC(NC(=O)Nc3cnc4ccccc4c3)CC1)C2` (stereo not given), the Inhibition is on record as 14%.

Take `Cl.N=C(N)NN=Cc1cc([N+](=O)[O-])ccc1Sc1ccccc1CO`: the Inhibition amounted to 25%.

`CCCN1CCC=C(c2cccc(Nc3nccc(Nc4cc(OC)ccc4C)n3)c2)C1.Cl` showed an Inhibition of 15%.

The compound `O=C(N[C@@H](CC1CCCCC1)C(=O)NCCN1CCCC1)c1ccc(O)c(-c2ccc(Cl)c(Cl)c2)c1` gave an Inhibition of 16%.

Regarding `CCCc1cc(C(=O)N[C@@H](Cc2ccccc2)[C@H](O)CNC(C)(C)c2cccc(OC)c2)c(F)c(N2CCCC2=O)c1.O=CO`, the Inhibition was determined as 7%.

For `Cc1ccc(C(NC(=O)c2ccccc2)c2ccc3cccnc3c2O)cc1` (stereo not given), the Inhibition is 53%.

As for `Cc1cccc2nc(-c3cccc(-c4cccc(NC(=O)CNC(=O)c5ccc(O)cc5)c4)c3)[nH]c12`, the Inhibition worked out at 9%.

Take `Cc1cc(NC(=O)c2ccco2)ccc1OC1CCN(Cc2ccc(C#N)cc2)CC1.O=C(O)C(F)(F)F`: the Inhibition amounted to 2%.

Compound `Cc1cc(Nc2ccncc2)n2nc(C)c(-c3ccc(Cl)cc3)c2n1` returned an Inhibition of 0%.

`CC(=O)Nc1ccc(C(=O)Nc2cccc(-c3cccc(-c4nc5cc(F)ccc5[nH]4)c3)c2)cn1` displayed an Inhibition of 0%.

In turn, `CC(Cl)=CCc1c(C)nc2c(ccc3ccccc32)c1O` gave an Inhibition of 24%.

`O=C(Nc1cccc(CN2CCCN(Cc3ccsc3)CC2)c1)c1ccc(-c2ccccc2)cc1.O=C(O)C(F)(F)F` returned an Inhibition of 30%.

`Cc1cccc2nc(-c3cccc(-c4cccc(NC(=O)NC5CC5c5ccccc5)c4)c3)[nH]c12` (stereo not given) returned an Inhibition of 0%.

As to `Cc1ccc(Cn2cnc(N3CC(C)NC(C)C3)cc2=O)cc1NC(=O)Nc1ccc(-c2ccccc2)cc1.O=C(O)C(F)(F)F` (stereo not given), the Inhibition came to 18%.

As to `Cc1cc(C2CCN(CCCCNC(=O)c3ccc(-c4ccc(C#N)cc4)cc3)CC2)c(C)cc1O`, the Inhibition turned out to be 27%.

As for `O=S(=O)(ON=C1CCc2ccccc21)c1ccc(Cl)cc1`, the Inhibition turned out to be 0%.

With `CCOC(=O)c1cc(C(=O)NCCCCN2CCC(c3ccc4c(c3OC)CCCC4)CC2)ccc1-c1ccc(C(F)(F)F)cc1`, the Inhibition is on record as 100%.

Turning to `O=C(O)C(F)(F)F.c1cc(CN2CCN(CCN3CCOCC3)CC2)cc(-c2ccc(-c3nc4ccccc4[nH]3)cc2)c1`, the Inhibition was found to be 23%.

With `CCNc1cc(C(=O)N[C@@H](Cc2ccccc2)[C@H](O)CNCCc2cccc3ccccc23)cc(N2CCCC2=O)c1.O=CO`, the Inhibition is on record as 12%.

As to `Cc1cnc(C(=O)Nc2cccc(-c3ccc(-c4nc5cc(F)ccc5[nH]4)cc3)c2)cn1`, the Inhibition stood at 19%.

`COc1ccccc1N(C)CCNc1cc(C)nc(Nc2ccc(C)cc2)n1` yielded an Inhibition of 9%.

The compound `Cc1cccc2nc(-c3ccc(-c4cccc(NC(=O)COc5ccccc5C(N)=O)c4)s3)[nH]c12` displayed an Inhibition of 80%.

`CCOC(=O)NC1=NC(C)(C)N(OCc2ccc(Cl)c(Cl)c2)C(NC(=O)OCC)=N1`: the Inhibition is 65%.

Turning to `c1ccc2[nH]c(CN(Cc3nc4ccccc4[nH]3)Cc3nc4ccccc4[nH]3)nc2c1`, the Inhibition turned out to be 39%.

The compound `COc1ccc(CNC2CCN(C)CC2)cc1-c1ccc(S(=O)(=O)NCc2ccccc2)cc1.O=C(O)C(F)(F)F` showed an Inhibition of 56%.

Turning to `FC(F)(F)c1ccc(NC(=S)N2CCC(CCN3CCC(c4c[nH]c5ccccc45)CC3)CC2)cc1`, the Inhibition was determined as 44%.

Compound `Br.CC1(C)NC(N)=NC(=N)N1OCCCc1cccc(C(F)(F)F)c1` displayed an Inhibition of 62%.

The compound `Nc1nccc2ccc(OC3CCCCC3)cc12.O=CO` gave an Inhibition of 24%.

In turn, `Cc1cc(NCC(C)C)c2[nH]nc(-c3ccccc3)c2n1` had an Inhibition of 9%.

As for `CC1CCc2c(C(=O)Nc3c(F)cc(F)cc3Br)csc2C1` (stereo not given), the Inhibition turned out to be 0%.

`Cc1c(-c2cccc(Br)c2)[nH]c2nc(N)nc(N)c12` gave an Inhibition of 8%.

Compound `Cc1cc(C(=O)CN2C(=O)NC3(CCCc4ccccc43)C2=O)c(C)n1Cc1ccco1` (stereo not given) had an Inhibition of 11%.

In turn, `O=C(O)c1cc(C(F)(F)F)co1` displayed an Inhibition of 0%.

The compound `CN1CCN(CC(O)CNC(=O)Nc2ccc(Br)cc2)CC1.O=C(O)C(F)(F)F` (stereo not given) displayed an Inhibition of 5%.

Take `O=C(Nc1cccc(C(F)(F)F)c1)c1cc([N+](=O)[O-])cc2cn[nH]c12`: the Inhibition came out at 60%.

`COc1ccc(-c2ccc(CNC3Cc4ccccc4C3)cc2)cc1S(=O)(=O)NCCN1CCCC1.O=C(O)C(F)(F)F`: the Inhibition worked out at 30%.

In turn, `COc1cc(Cc2c(C)nc3nc(N)nc(N)c3c2C)c(Br)c(OC)c1OC.Cl` yielded an Inhibition of 44%.
